Results from PubChem BioAssay AID1946 (Johns Hopkins Ion Channel Center, 2009).
The whole screen tested about 2,400 compounds, of which about 180 (7.5%) were called active.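 How the source made its calls: active means readout below zero, meaning a drop past 3 SD under the dofetilide-free negative control mean; inactive means the rest.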 The list comes from a sample in which actives are over-represented; it also holds similar structures and randomly drawn compounds.

molecular target: Potassium voltage-gated channel subfamily KQT member 2 (Rattus norvegicus) (UniProt O88943); assay: KCNQ2 blockade in CHO cells – cell-based, FluxOR thallium flux, counter-screen for hERG block protector project, confirmation (AID 1946); settings: FluxOR thallium flux fluorescence, at 10 µM, active compounds read low, zero marks the 3-SD hit cutoff
Sequence (O88943 whole entry, looked up): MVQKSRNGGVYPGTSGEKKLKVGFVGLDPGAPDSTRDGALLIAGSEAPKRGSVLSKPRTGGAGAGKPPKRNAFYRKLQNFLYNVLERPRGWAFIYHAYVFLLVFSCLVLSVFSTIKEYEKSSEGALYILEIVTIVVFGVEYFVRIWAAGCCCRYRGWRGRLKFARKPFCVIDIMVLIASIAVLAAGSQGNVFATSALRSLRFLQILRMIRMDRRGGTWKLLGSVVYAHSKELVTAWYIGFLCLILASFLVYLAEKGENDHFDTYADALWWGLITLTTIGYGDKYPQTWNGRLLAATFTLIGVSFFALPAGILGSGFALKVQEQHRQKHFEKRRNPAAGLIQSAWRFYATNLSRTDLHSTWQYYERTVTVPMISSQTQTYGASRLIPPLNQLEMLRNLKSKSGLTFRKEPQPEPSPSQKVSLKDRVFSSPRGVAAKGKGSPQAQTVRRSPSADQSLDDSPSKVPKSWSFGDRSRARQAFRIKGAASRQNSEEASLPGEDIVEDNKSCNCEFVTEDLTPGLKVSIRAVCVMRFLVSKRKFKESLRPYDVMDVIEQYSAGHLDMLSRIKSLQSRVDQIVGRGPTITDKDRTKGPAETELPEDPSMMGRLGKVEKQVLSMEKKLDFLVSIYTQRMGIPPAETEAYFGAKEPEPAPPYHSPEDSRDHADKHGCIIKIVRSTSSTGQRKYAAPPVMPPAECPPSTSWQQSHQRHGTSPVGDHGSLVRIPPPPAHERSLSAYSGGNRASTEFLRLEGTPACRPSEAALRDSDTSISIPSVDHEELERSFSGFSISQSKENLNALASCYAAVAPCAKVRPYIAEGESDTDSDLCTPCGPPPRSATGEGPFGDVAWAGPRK

Question: Which activity change vs negative control does the source give for CC(C)(C)OC(=O)NCCCC(CCCNC(=O)OC(C)(C)C)C(=O)O here?
Answer: -1.1% (active)

Question: Which activity change vs negative control does the source give for S=C(N/N=C/c1ccccc1Cl)Nc1cccc(Cl)c1Cl here?
Answer: 30.4% (inactive)

Question: CC1(C)CC2CC(C)(CN2C(=S)NC(=O)c2ccccc2Cl)C1 (stereo not given) was tested. Which activity change vs negative control did it give?
Answer: 37.9% (inactive)

Question: With S=c1nc(-c2ccccc2)[nH]n1-c1ccccc1 as the molecule, how does the activity change vs negative control read?
Answer: 73.2% (inactive)

Question: With CNC(=S)Nc1sc2c(c1C(=O)OC)CCC2 as the molecule, how does the activity change vs negative control read?
Answer: 31.9% (inactive)

Question: For CCOC(=O)C(=CNc1ccc(N2CCOCC2)cc1)C(=O)OCC, which activity change vs negative control is on record?
Answer: 29.7% (inactive)

Question: Which activity change vs negative control does the source give for COC(=O)CNC(=S)NC(=O)c1ccc(C(C)(C)C)cc1 here?
Answer: 1.6% (inactive)

Question: With O=c1c2[nH]c3ccccc3c2nc2n1CCCS2 as the molecule, how does the activity change vs negative control read?
Answer: 30.9% (inactive)

Question: Which activity change vs negative control does the source give for O=C(NC(=S)Nc1ccc(C(F)(F)F)cc1)c1csnn1 here?
Answer: 110% (inactive)

Question: With CCOc1cc(N2CCOCC2)c(OCC)cc1NC(=O)CCC1CCCC1 as the molecule, how does the activity change vs negative control read?
Answer: 104% (inactive)

Question: With Cc1ccc(NS(=O)(=O)c2cn(C)c(=O)n(C)c2=O)c(C)c1 as the molecule, how does the activity change vs negative control read?
Answer: 14.1% (inactive)

Question: For CCN(C(=S)NC(=O)c1ccccc1Br)C1CCCCC1, which activity change vs negative control is on record?
Answer: 93.4% (inactive)

Question: How did the activity change vs negative control turn out when C=Cc1ccc(Cn2c(=O)n(CCCOC)c(=O)c3sccc32)cc1 was run?
Answer: -5.9% (active)

Question: With CSc1nc2sc3c(c2c(=S)[nH]1)CC(C)(C)OC3 as the molecule, how does the activity change vs negative control read?
Answer: 95% (inactive)

Question: How did the activity change vs negative control turn out when NC(=O)c1cccc(N=Cc2cc(Cl)cc(Cl)c2O)c1 was run?
Answer: 43.3% (inactive)

Question: Which activity change vs negative control does the source give for Oc1c(Br)cc(Br)cc1C=Nc1cccc2ncccc12 here?
Answer: 52.3% (inactive)

Question: How did the activity change vs negative control turn out when CCOc1ccccc1C(=O)NC1CC2CCCC(C1)N2Cc1nnnn1Cc1ccco1 (stereo not given) was run?
Answer: -2.8% (active)

Question: With Cc1ccc(NC(=O)C(=O)NNC(=O)c2cccs2)cc1 as the molecule, how does the activity change vs negative control read?
Answer: 83.8% (inactive)

Question: Which activity change vs negative control does the source give for Cn1c(=S)[nH]c2sc3c(c2c1=O)CCC(C(C)(C)C)C3 (stereo not given) here?
Answer: 99.8% (inactive)

Question: How did the activity change vs negative control turn out when Cc1nn(C)c(C(=O)NC(=S)Nc2ccc([N+](=O)[O-])cc2)c1Cl was run?
Answer: 29.3% (inactive)

Question: For COc1ccc(NC(=O)CSCC(=O)Oc2c(OC)cccc2OC)cc1, which activity change vs negative control is on record?
Answer: -7.6% (active)

Question: Which activity change vs negative control does the source give for Cc1ccc(C(C)NC(=O)C2CCCC2)cc1C (stereo not given) here?
Answer: 66.7% (inactive)

Question: Which activity change vs negative control does the source give for O=C(NC(=S)NCc1ccccc1)c1ccc(Br)o1 here?
Answer: 93.4% (inactive)

Question: For O=C(NC(=S)Nc1cccc(C(F)(F)F)c1)c1csnn1, which activity change vs negative control is on record?
Answer: 138% (inactive)

Question: Which activity change vs negative control does the source give for COc1ccc(C(=O)Nc2ccccc2C(=O)O)cc1Cl here?
Answer: 19.2% (inactive)

Question: For C/C(=C/CCC(C)C1CCC2(C)C3CCC4C(C)(C)C(=O)CCC4(C)C3=CCC12C)C(=O)O (stereo not given), which activity change vs negative control is on record?
Answer: 4.1% (inactive)

Question: With O=c1oc2ccccc2c(Cl)c1CN1CCCCC1 as the molecule, how does the activity change vs negative control read?
Answer: 32.3% (inactive)

Question: Which activity change vs negative control does the source give for S=c1nc(Cc2ccc(Cl)cc2)[nH]c2ccccc12 here?
Answer: 51.9% (inactive)

Question: How did the activity change vs negative control turn out when Cc1ccccc1OCC(=O)NNC(=O)c1ccc2c(=O)n3c(nc2c1)CCC3 was run?
Answer: -0.9% (active)

Question: How did the activity change vs negative control turn out when Cc1c(-c2ccn[nH]2)cc(NC(=O)c2ccc(Cl)cc2)c(=O)n1N was run?
Answer: -0.8% (active)

Question: CC(NC(=S)NC1CCCCC1)c1ccccc1 (stereo not given) was tested. Which activity change vs negative control did it give?
Answer: 29.9% (inactive)

Question: How did the activity change vs negative control turn out when CC(C)N1CC(C(=O)Nc2ccc(Cl)c(Cl)c2)CC1=O (stereo not given) was run?
Answer: -0.8% (active)

Question: For CN(C)c1oc(-c2ccccc2)nc1C#N, which activity change vs negative control is on record?
Answer: -1.7% (active)

Question: With Cc1ccc(NC(=O)c2ccc(CNS(=O)(=O)c3cccc(C(F)(F)F)c3)cc2)cc1 as the molecule, how does the activity change vs negative control read?
Answer: 8.1% (inactive)

Question: For Cc1cccc(Cn2c(O)c(N=NC(=S)Nc3ccccc3F)c3ccccc32)c1, which activity change vs negative control is on record?
Answer: 5.5% (inactive)

Question: For S=c1[nH]cnc2scc(-c3ccc(Cl)cc3)c12, which activity change vs negative control is on record?
Answer: 49.5% (inactive)

Question: CC(C)(C)NC(=O)C(=O)NNC(=O)c1cccc(Br)c1 was tested. Which activity change vs negative control did it give?
Answer: 40% (inactive)

Question: With C=CCN(c1ccc(Cl)cc1)S(=O)(=O)c1cccc(C(=O)O)c1 as the molecule, how does the activity change vs negative control read?
Answer: 26.2% (inactive)

Question: Which activity change vs negative control does the source give for C/C(=C/CCC(C)[C@H]1CC[C@@]2(C)C3=C(CC[C@]12C)[C@@]1(C)CCC(=O)C(C)(C)[C@@H]1CC3)C(=O)O (stereo not given in full) here?
Answer: -13.3% (active)

Question: O=C(N/N=C/c1ccc2cccc(OCc3ccccc3)c2n1)c1ccc(Br)cc1 was tested. Which activity change vs negative control did it give?
Answer: 12% (inactive)

Question: Which activity change vs negative control does the source give for C=CCn1c(SCc2ccc(C(=O)O)cc2)nc2sc(C)c(C)c2c1=O here?
Answer: 68% (inactive)

Question: Which activity change vs negative control does the source give for O=C(COc1ccc([N+](=O)[O-])cc1)Nc1cccnc1 here?
Answer: -4.2% (active)

Question: Which activity change vs negative control does the source give for COc1cccc(C=Nc2cc(C)cc(C)c2)c1O here?
Answer: 39.5% (inactive)

Question: COc1cccc2sc(Nc3nnc(-c4ccc(F)cc4)o3)nc12 was tested. Which activity change vs negative control did it give?
Answer: 69.1% (inactive)

Question: Which activity change vs negative control does the source give for O=C(Nc1ccc(-c2csc(Nc3cccc(C(F)(F)F)c3)n2)cc1)c1ccccc1 here?
Answer: -0.8% (active)

Question: How did the activity change vs negative control turn out when CCOc1ccc(C(=O)NC(=S)N(Cc2ccccc2)Cc2ccccc2)cc1 was run?
Answer: 15.8% (inactive)

Question: COCC(=O)Nc1cc(C)cn(Cc2c(F)cccc2Cl)c1=O was tested. Which activity change vs negative control did it give?
Answer: -0.6% (active)

Question: For CCCOc1ccc(CN(CCC#N)C(=S)NC(=O)c2ccccc2)cc1, which activity change vs negative control is on record?
Answer: 35.1% (inactive)

Question: For Cc1cc([N+](=O)[O-])c(C)cc1-c1ccc(/C=N/NC(=O)Cn2nnnc2N)o1, which activity change vs negative control is on record?
Answer: 19.5% (inactive)

Question: How did the activity change vs negative control turn out when O=C(NC(=S)N1CCc2ccccc21)c1ccccc1Br was run?
Answer: 126% (inactive)

Question: Which activity change vs negative control does the source give for O=C(COc1ccccc1)Nc1ccc(F)cc1 here?
Answer: 0.6% (inactive)

Question: COc1ccc(C(=O)NNC(=O)CSc2nnc(COc3ccccc3)n2C)cc1 was tested. Which activity change vs negative control did it give?
Answer: 6% (inactive)

Question: Which activity change vs negative control does the source give for S=c1nc(SCc2ccccc2)[nH]c2ccccc12 here?
Answer: 95.4% (inactive)

Question: CC[C@@H](C(=O)[C@@H](C)[C@@H](O)[C@H](C)CCc1ccc(C)c(O)c1C(=O)O)[C@H]1O[C@](CC)([C@H]2CC[C@](O)(CC)[C@H](C)O2)C[C@@H]1C was tested. Which activity change vs negative control did it give?
Answer: 169% (inactive)

Question: Which activity change vs negative control does the source give for CCC(=O)N(CC)c1nc(-c2ccc(OC)cc2)cs1 here?
Answer: 60.4% (inactive)

Question: O=C1CSC(=S)N1/N=C/c1cc(Br)ccc1O was tested. Which activity change vs negative control did it give?
Answer: 21.5% (inactive)

Question: With O=C(COc1ccc2c3c(c(=O)oc2c1)CCC3)N[C@@H](Cc1ccccc1)C(=O)O as the molecule, how does the activity change vs negative control read?
Answer: 31.1% (inactive)

Question: How did the activity change vs negative control turn out when CC(C)N(Cc1ccccc1)C(=S)NC(=O)C1(C)CC1(Cl)Cl (stereo not given) was run?
Answer: 53.8% (inactive)

Question: For CCOC(=O)C1=NN(C(=O)c2ccc(C)cc2)C(O)(c2ccc(Cl)cc2)C1 (stereo not given), which activity change vs negative control is on record?
Answer: 110% (inactive)

Question: Which activity change vs negative control does the source give for O=C1c2ccccc2C(=O)N1c1cccnc1 here?
Answer: 6.9% (inactive)

Question: With CCOc1ccc(NC(=S)NC(=O)c2ccco2)cc1 as the molecule, how does the activity change vs negative control read?
Answer: 37.5% (inactive)

Question: With CC(=O)c1cccc(NC(=O)NCc2cccs2)c1 as the molecule, how does the activity change vs negative control read?
Answer: 8.1% (inactive)

Question: With O=C(NC(=S)N1CCN(c2ccc(C(F)(F)F)cc2[N+](=O)[O-])CC1)c1cccs1 as the molecule, how does the activity change vs negative control read?
Answer: 30.1% (inactive)

Question: For COc1ccc(-n2c(O)c(/C=C3\C=Nc4ccccc43)c(=O)[nH]c2=O)cc1, which activity change vs negative control is on record?
Answer: -8.7% (active)

Question: NC(=O)CSc1nc2ccccc2c(=O)n1CCc1ccccc1 was tested. Which activity change vs negative control did it give?
Answer: 7.8% (inactive)
